# aSyn rescue = inhibitors of alpha-synuclein toxicity in yeast | Yeast expressing alpha-synuclein, growth rescue, BacTiter-Glo, 24 h | Potency, µM (top dose mostly 46.1 µM), hits mostly activators | hit rate 0.14% among 370,000; further: nearly all actives have a fitted effect of over 65% in size
#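 Galactose-induced alpha-syn yeast (OD600=0.02, raffinose-pregrown) + pinned cpd, 24 hr, 30 deg C; growth by BacTiter-Glo luminescence. Growth restoration scores as activation.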
# TDP-43 yeast inh = rescues yeast growth from TDP-43 toxicity; Potency, µM (series often up to 46.1 µM), most hits filed as activators; TDP-43 expressing yeast growth rescue, BacTiter-Glo, 24 h; hit rate 1.8% among 410,000; AID 652104; further: nearly all actives have a fitted effect of over 50% in size
#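 Readout is BacTiter-Glo luminescence of cell growth, so inhibitors register as activators. TDP-43-expressing yeast at OD600=0.02 in galactose medium, after raffinose pregrowth to mid-log, were incubated with compound for 24 hr at 30 deg C.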
# Mito fusion act = blocks mitochondrial division or promotes mitochondrial fusion; S. cerevisiae fusion-defective mutant growth rescue, CellTiterGlo 48 h; Potency, µM (highest dose often 46.1 µM), most hits filed as activators; hit rate 0.23% among 320,000; further: nearly all actives have a fitted effect of over 45% in size
#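 Temperature-sensitive fusion-defective S. cerevisiae (e.g. fzo1-1, mgm1-5) were grown with compound in YPEG medium (3% ethanol, 3% glycerol) for 48 hours at 37C. Growth rescue was measured as viability by CellTiterGlo luminescence after 10 minutes at ambient.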
# ERG Ets-DNA blk = blocks human ERG Ets domain binding to DNA. P11308. fluorescence polarization, His-ERG Ets domain / labelled DNA. Potency, µM (doses to about 76.9 µM), most hits filed as inhibitors. hit rate 0.028% among 370,000; active means well fitted inhibition curve with a large enough effect in the polarisation, with a control signal flat; inconclusive means small, poorly fitted or top-dose-only effect, or effect the other way, or a change in a side signal; inactive means no such curve, though single readings can be large or run the other way; the % refers to the polarisation;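 further: polarization taken with two DNA probes labelled with fluorescein and Texas red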
# Target sequence (P11308 whole entry, looked up, the tested form may be a part): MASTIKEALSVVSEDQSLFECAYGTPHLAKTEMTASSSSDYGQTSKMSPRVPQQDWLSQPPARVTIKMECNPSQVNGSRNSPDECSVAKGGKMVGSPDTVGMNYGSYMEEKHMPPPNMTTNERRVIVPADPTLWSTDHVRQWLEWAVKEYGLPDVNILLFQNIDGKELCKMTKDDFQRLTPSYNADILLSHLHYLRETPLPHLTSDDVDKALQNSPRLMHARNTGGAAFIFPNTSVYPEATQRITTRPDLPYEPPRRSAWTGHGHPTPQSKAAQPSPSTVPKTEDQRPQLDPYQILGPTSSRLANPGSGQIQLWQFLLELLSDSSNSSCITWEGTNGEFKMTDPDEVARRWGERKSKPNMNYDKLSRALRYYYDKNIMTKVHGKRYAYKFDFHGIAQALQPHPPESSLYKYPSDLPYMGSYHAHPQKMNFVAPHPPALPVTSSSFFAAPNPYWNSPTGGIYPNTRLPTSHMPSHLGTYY
#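 His-tagged ERG Ets domain (1 uM in the protein solution; 300mM KCl, 50mM Tris-HCl, 1mM EDTA, 1mM DTT, pH 7.5) received compound, then a probe mix of 5 nM fluorescein-DNA and 100nM Texas-615-DNA. Fluorescence polarization was read for both dyes.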
# Abeta yeast res = A-beta toxicity reversal in yeast; AID 1347071; Potency, µM (titrated, usually from 46.1 µM), actives largely listed as activators; hit rate 0.063% among 410,000; yeast expressing A-beta42, growth rescue, OD600, 48 h; response scale: 0% DMSO, 100% iron-clioquinol control; further: nearly all actives have a fitted effect of over 55% in size
#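 Yeast growth medium received pinned compounds, then yeast cells expressing toxic A-beta were added; plates incubated at 30 C for 48 hr. Growth read as absorbance at 600 nm, normalized to DMSO and equimolar FeCl3 plus clioquinol controls.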
# FUS suppressor = rescues growth of FUS-expressing yeast; S. cerevisiae FUS-expressing, growth rescue, OD600, 24 h; Potency, µM (doses to about 76.6 µM), hits mostly activators; hit rate 0.24% among 390,000; further: nearly all actives have a fitted effect of over 55% in size
#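 Steps: raffinose overnight preculture; dilution to OD 0.005 in 2% galactose minimal medium; compound addition (concentration series); 24hr at 30C, 99% humidity; absorbance read at 600 nm.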
# A number is an active result; n = inactive; u = inconclusive; x = no result given; ! = repeats disagree; [ ] = dose if it differs, or a comment. An excerpt weighted towards active compounds, which were near 2.2% of everything screened. Unless noted, the call rests on the fitted dose curve; in most records, active means well fitted curve in the direction sought with a large enough effect; inconclusive means small, poorly fitted or top-dose-only effect, or another doubt; inactive means no such curve, though single readings can be large; an effect the other way counts as inactive or inconclusive.
SMILES,aSyn rescue,TDP-43 yeast inh,Mito fusion act,ERG Ets-DNA blk,Abeta yeast res,FUS suppressor
O=C(NC1CCc2ccccc21)c1cc(-c2ccc(Cl)cc2)nc2ccccc12 (centres undefined),x,x,x,x,x,n
O=C(NCC(c1ccccc1)c1ccccc1)[C@H](Cc1ccccc1)NC1(C(=O)NC2CCCCC2)CCCCCC1,x,x,x,x,x,n
Cc1ccc(N2CCN(C(=O)c3ccccc3F)CC2)c(C)c1,n,u,n,n,n,n
Cc1ccc(Cn2cc(C(=O)c3ccc4c(c3)OCO4)c(=O)c3cc(C)ccc32)cc1,x,n,x,n,n,u
CSc1nsc(/C=C/Nc2ccc(O)cc2C)c1C#N,n,n,n,8.9µM,n,u
COc1cccc(Cc2nc3ccccc3nc2SCC(=O)N2CCCCC2C)c1 (centres undefined),x,35µM,x,n,n,u
CCOC(=O)c1cc(-c2ccccc2)n(CCCC(=O)Nc2cc(C)ccc2OC)c1C,x,n,x,n,n,u
COc1cc(Nc2nc(SCc3ccc(Cl)cc3)nc3ccccc23)cc(OC)c1,x,u,x,n,n,n
CN1C(=O)c2cc(NC(=O)Cc3cccs3)ccc2OC[C@@H]2O[C@@H](CC(=O)N[C@H]3CCN(Cc4ccccc4)C3)CC[C@@H]21,x,x,x,x,x,n
COc1ccc(-n2c(C)nn(C)c2=O)cc1,n,n,n,n,n,n
CCCOc1ccccc1N/C(=N/c1nc(C)cc(C)n1)NC(=O)COc1ccc(OC)cc1,n,2.2µM,n,n,n,u
CCCCC1CCC(C(=O)N2CC(=O)Nc3ccc(C)cc3C2c2ccc(F)cc2)CC1 (centres undefined),x,n,x,n,n,u
Cc1cc(-c2nnc(SCC(=O)N3C(C)CCCC3C)o2)no1 (centres undefined),n,n,n,x,n,n
C#CCOCCOCCOCCNc1nc(N2CCN(C(=O)CCCCCCCCCCNC(=O)[C@@H](CCSC)n3cc(CCO)nn3)CC2)nc(N2CCN(C(=O)CCCCCCCCCCNC(=O)[C@@H]([C@H](C)O)n3cc(C)nn3)CC2)n1,n,n,n,n,n,7.94µM
CC1=C(C(=O)N2CCc3ccccc32)C2(CCC(C)CC2)OC1=O (centres undefined),x,12.6µM,n,n,n,n
CC(C)c1ccc(NC(=O)c2cc(S(=O)(=O)N(C)C3CCCCC3)ccc2F)cc1,x,n,x,n,n,n
Cn1c(=O)c2nc(-c3ccccc3)oc2c2ccccc21,u,10µM,n,n,n,n
CC(C)(C)CCNc1nc(-c2ccccn2)nnc1-c1ccccc1,x,x,x,x,x,n
CCC1Oc2ccc(C)cc2N(CC(=O)N2CCN(c3ccccc3OC)CC2)C1=O (centres undefined),x,n,x,n,n,n
Clc1ccc(-c2nnc(-c3cccnc3)o2)cc1,n,12.6µM,n,n,n,n
S=C(Nc1ccc(Cl)cc1)c1nc2ccccc2[nH]1,n,u,n,n,n,x
COc1cc(Nc2nc(SCC(=O)c3ccc(Cl)c(Cl)c3)nc3ccccc23)cc(OC)c1,x,12.6µM,x,n,n,n
O=C(Oc1ccc(=O)n(-c2ccccc2)n1)c1ccc(Cl)cc1,n,u,n,n,n,n
CC(=O)C1=CCC(c2ccc(C)cc2)N(S(=O)(=O)c2ccc(C)cc2)C1 (centres undefined),n,n,x,x,n,n
COc1cc(Nc2cccc(-c3ccccc3)n2)cc(OC)c1OC,n,32µM,x,x,n,n
SMILES,aSyn rescue,TDP-43 yeast inh,Mito fusion act,ERG Ets-DNA blk,Abeta yeast res,FUS suppressor
Nc1c(C(=O)c2cccs2)oc2ccccc12,n,n,n,n,n,n
Cc1ccccc1-c1cc(C(=O)Nc2sc(C)c(C)c2C(N)=O)c2ccccc2n1,n,22µM,n,n,n,n
CCCN(CCC)C(=O)Cn1c(=O)n(-c2ccc(C)cc2)c(=O)c2ccc(C(=O)NCc3ccccc3Cl)cc21,n,n,x,n,n,n
O=C1/C(=C/C=C/c2ccco2)SC(=S)N1c1ccc(O)cc1,n,11µM,n,n,n,n
Cc1nc2nc(SCc3ccccc3)nn2c(C)c1C,n,u,n,n,n,n
Cc1ccc2oc(=O)c3cc(C(=O)Nc4cccc(C#N)c4)sc3c2c1,x,n,x,n,n,n
Nc1nc2ccc(Oc3ccccc3)cc2s1,n,11.2µM,n,n,n,x
Cc1ccccc1C(=O)NNC(=S)NC(=O)c1cccs1,3.5µM,u,n,n,n,n
Fc1ccc(Cn2c(-c3cccc(Br)c3)nc3ccccc32)cc1,x,22.4µM,x,n,n,n
N#CC(c1ccc(Cl)nn1)c1ccc(Cl)cc1Cl (centres undefined),n,12.6µM,n,n,n,n
Cn1ccc2c(-c3ccc(C(=O)O)cc3)cc3c(c21)C1CCC3O1 (centres undefined),n,22µM,x,x,n,n
COc1ccc(/C=C/C(=O)c2ccc3c(c2)OCCO3)cc1[N+](=O)[O-],n,13µM,n,n,n,n
COc1ccc(NC(=O)/C(Cl)=C(/Cl)S(=O)Cc2ccccc2)cn1 (centres undefined),n,3.5µM,n,n,n,x
CCOc1ccccc1OCCCC(=O)N1CCN(S(=O)(=O)c2cc(F)ccc2F)CC1,n[1.84 µM],u,x,n,n,u
O=C(Nc1ccccc1)c1cc(C2CCCN(C(=O)OCc3ccccc3)C2)on1 (centres undefined),n,35.5µM,x,x,n,n
Cc1ccc2c(c1)c1c(n2CC2COC(C)(C)O2)C(=O)CCC1 (centres undefined),n,13µM,n,n,n,n
O=c1c(Cl)c(Cl)cnn1Cc1nnc(-c2ccccc2Br)o1,n,13µM,n,n,n,n
C=CCN1C(=O)[C@H](CC(=O)N2CCCCC2)[C@@]2(C(=O)OCC)CCCC=C12,x,x,x,x,x,n
CCCCn1nc(NS(=O)(=O)c2cccc3nonc23)c2cc3cccc(C)c3nc21,n,n,11.2µM,n,n,n
Cc1ccc(S(=O)(=O)N(C)C[C@@H]2Oc3ncc(C#CCC(C)C)cc3C(=O)N([C@H](C)CO)C[C@H]2C)cc1,n,25µM,x,x,n,28µM
O=C(NC(=S)Nc1ccc(Br)cc1)C1CCC1,n,u,n,n,5.6µM,n
COc1ccc(C=C(C(=O)c2ccccc2)C(=O)c2ccccc2)cc1,n,14µM,x,x,n,n
Nc1nonc1C(=O)N/N=C/c1cc(Br)ccc1O,u,2.8µM,n,n,10µM,n
COc1cc(C(=O)NC2CCCCN(Cc3cccc(Cl)c3)C2=O)cc(OC)c1OC (centres undefined),x,x,x,x,x,n
Cc1cccc(NC(=O)c2nc(S(C)(=O)=O)ncc2Cl)c1,x,20µM,x,n,n,n
Fc1ccc(Nc2ncnc3onc(-c4cccc(Cl)c4)c23)c(F)c1,x,n,x,n,n,n
O=C(CSc1ccc(-c2ccco2)nn1)Nc1ccccc1F,n,28µM,n,n,n,n
CC(C)(C)c1ccc(C(=O)NCC(c2cccs2)S(=O)(=O)c2ccc(F)cc2)cc1 (centres undefined),x,u,x,n,n,35µM
COc1c(C)cc(Br)cc1C(=O)Nc1cccc(-c2nc3ncccc3o2)c1,n,12.6µM,n,n,n,n
O=C(NC(=S)Nc1ccc(S(=O)(=O)N2CCCC2)cc1)C1CC1,n,n,n,n,u,n
